Reference: PubChem BioAssay AID1159580 (chemical genetic matrix, 2015)
In all, about 5,500 compounds went through this assay and about 2,000 (36%) were called active. About 18% were inconclusive and are not listed. Some of the results follow. Values without a mark were called inactive. No stated cut-off is given here; in the data, active means normalized growth mostly below about 0.91 (no sharp cut-off); inconclusive means no clear call, values can overlap the other calls; inactive means mostly above about 0.92.

Experiment: chemical genetic growth profiling, strain panel (AID 1159580);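 further: tested at 20 µM; growth read once vehicle control cultures reached saturation at 30 °C; 1 = growth at the plate median or of vehicle wells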
Details: S. cerevisiae deletion strains, growth OD
[1] = locus YAL013W, strain DEP1, stronger effect = lower value
[2] = locus YBR229C, strain ROT2, stronger effect = lower value
[3] = locus YCL061C, strain MRC1, stronger effect = lower value
[4] = locus YDL101C, strain DUN1, stronger effect = lower value
[5] = locus YDR150W, strain NUM1, stronger effect = lower value
[6] = locus YEL061C, strain CIN8, stronger effect = lower value
[7] = locus YGR078C, strain PAC10, stronger effect = lower value
[8] = locus YGR229C, strain SMI1, stronger effect = lower value
[9] = locus YHR030C, strain SLT2, stronger effect = lower value
[10] = locus YHR087W, strain rtc3, stronger effect = lower value
[11] = locus YJR043C, strain POL32, stronger effect = lower value
[12] = locus YJR075W, strain HOC1, stronger effect = lower value
[13] = locus YKL190W, strain CNB1, stronger effect = lower value
[14] = locus YLR039C, strain RIC1, stronger effect = lower value
[15] = locus YLR058C, strain SHM2 (second series), stronger effect = lower value
[16] = locus YLR085C, strain ARP6, stronger effect = lower value
[17] = locus YLR262C, strain YPT6, stronger effect = lower value
[18] = locus YML094W, strain GIM5, stronger effect = lower value
[19] = locus YMR219W, strain ESC1, stronger effect = lower value
[20] = locus YMR263W, strain SAP30, stronger effect = lower value
[21] = locus YNL153C, strain GIM3, stronger effect = lower value
[22] = locus YNL298W, strain CLA4 (second series), stronger effect = lower value
[23] = locus YNL322C, strain KRE1, stronger effect = lower value
[24] = locus YNR030W, strain Alg12, stronger effect = lower value
[25] = locus YPL055C, strain LGE1, stronger effect = lower value
[26] = locus YPL241C, strain CIN2, stronger effect = lower value
[27] = locus YPR135W, strain CTF4, stronger effect = lower value

CC(O)CNc1ccc(C(F)(F)F)cc1[N+](=O)[O-] (configuration not stated)
normalized growth [1]: 1.01
normalized growth [2]: 1.01
normalized growth [3]: 1.03
normalized growth [4]: 1.03
normalized growth [5]: 1.04
normalized growth [6]: 0.997
normalized growth [7]: 1.02
normalized growth [8]: 0.993
normalized growth [9]: 0.987
normalized growth [10]: 1
normalized growth [11]: 1.02
normalized growth [12]: 1.04
normalized growth [13]: 1.02
normalized growth [14]: 1.08
normalized growth [15]: 0.998
normalized growth [16]: 0.989
normalized growth [17]: 0.985
normalized growth [18]: 0.947
normalized growth [19]: 1
normalized growth [20]: 1.02
normalized growth (locus YMR307W, strain GAS1, stronger effect = lower value): 1.03
normalized growth (locus YNL128W, strain TEP1, stronger effect = lower value): 1.02
normalized growth [21]: 0.998
normalized growth [22]: 1.05
normalized growth [23]: 1
normalized growth [24]: 0.999
normalized growth [25]: 0.966
normalized growth [26]: 1.01
normalized growth [27]: 1.01

O=[N+]([O-])c1cc(C(F)(F)F)ccc1NCCCn1ccnc1
normalized growth [1]: 1.01
normalized growth [2]: 1.01
normalized growth [4]: 1.06
normalized growth (locus YDL134C, strain PPH21, stronger effect = lower value): 0.976
normalized growth [5]: 1.04
normalized growth [6]: 0.988
normalized growth [7]: 1.03
normalized growth [9]: 1.1
normalized growth [10]: 0.965
normalized growth [11]: 1.04
normalized growth [12]: 1.04
normalized growth [13]: 0.994
normalized growth [14]: 1.08
normalized growth [15]: 1
normalized growth [16]: 1.03
normalized growth [17]: 1
normalized growth [18]: 1.01
normalized growth [19]: 0.991
normalized growth [20]: 1.03
normalized growth [21]: 1.04
normalized growth [22]: 1.01
normalized growth [23]: 0.98
normalized growth [24]: 1.01
normalized growth [25]: 0.991
normalized growth [26]: 1.03
normalized growth [27]: 1.07

O=C(NCCNc1ccc(C(F)(F)F)cc1[N+](=O)[O-])c1cccs1
normalized growth [1]: 0.974
normalized growth [2]: 0.972
normalized growth [3]: 0.983
normalized growth [4]: 0.93
normalized growth [5]: 0.931
normalized growth [6]: 0.948
normalized growth [7]: 0.967
normalized growth [8]: 0.974
normalized growth [9]: 0.673 (active)
normalized growth [10]: 0.973
normalized growth [11]: 0.978
normalized growth [12]: 0.998
normalized growth [14]: 0.838
normalized growth [15]: 0.967
normalized growth [16]: 0.775 (active)
normalized growth [17]: 0.915
normalized growth [18]: 0.841 (active)
normalized growth [19]: 0.982
normalized growth [20]: 1.02
normalized growth [21]: 0.976
normalized growth [22]: 0.863
normalized growth [23]: 0.988
normalized growth [24]: 0.911
normalized growth (locus YOL006C, strain TOP1, stronger effect = lower value): 0.778
normalized growth [25]: 0.771 (active)
normalized growth [26]: 1.13
normalized growth [27]: 0.743
